# FBPA Giardia inh: qHTS Assay for Inhibitors of Fructose-1,6-bisphosphate Aldolase from Giardia Lamblia. purified Giardia FBPA. Potency, µM (highest dose often 59.6 µM), without a hit: top-dose activity, negative = inhibition, actives largely listed as inhibitors. 290,000 tested, 0.71% active; further: potency means the concentration at half of the fitted maximal effect; on the % scale 0 is the no-effect control and ±100 the full control effect; nearly all actives have a fitted effect of over 55% in size
# Target sequence (A8B2U2 whole entry, looked up): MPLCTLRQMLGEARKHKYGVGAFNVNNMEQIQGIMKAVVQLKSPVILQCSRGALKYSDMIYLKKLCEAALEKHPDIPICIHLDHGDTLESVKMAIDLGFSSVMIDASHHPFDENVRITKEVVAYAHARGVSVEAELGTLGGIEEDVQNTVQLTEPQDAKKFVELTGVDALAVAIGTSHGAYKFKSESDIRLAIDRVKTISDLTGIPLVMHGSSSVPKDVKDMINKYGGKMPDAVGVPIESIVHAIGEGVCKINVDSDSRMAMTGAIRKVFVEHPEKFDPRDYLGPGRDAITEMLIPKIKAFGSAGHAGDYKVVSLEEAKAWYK
#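 Giardia FBPA (40 nM reagent) was preincubated 10 min at RT with compound (up to 57.5 uM final), then substrate plus GAPDH/TPI/NAD/arsenate coupling system with diaphorase/resazurin was added; resorufin fluorescence (525/598 nm) was read after 20 min.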
# Shiga inhibitor: A qHTS for Small Molecule Inhibitors of Shiga Toxin; Vero cells, Shiga toxin protein synthesis inhibition reporter; 290,000 tested, 9.2% active; inhibition, % at 38.7 µM; in the data active means inhibition mostly above about 28%, no sharp cut-off; inactive means mostly below about 43%; further: 0% is about no effect
# CHX counter: Cycloheximide Counterscreen for Small Molecule Inhibitors of Shiga Toxin | 300,000 tested, 12% active | cell reporter, cycloheximide protein synthesis inhibition counterscreen | max response, % | AID 2314, 2010; in the data active means max response mostly above about 13%, no sharp cut-off; inactive means mostly below about 14%; further: read at 38.3 µM for the half of the compounds with a filed dose; 0% is about no effect
# NS1 inh: qHTS Assay for Inhibitors of Influenza NS1 Protein Function. Potency, µM (doses to about 46.1 µM), for the others: top-dose activity, positive = more growth. AID 2326, 2010. 270,000 tested, 0.4% active; calls by dose curve; further: potency means the concentration at half of the fitted maximal effect; actives are rising curves; nearly all actives have a fitted effect of over 50% in size
#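 OD600 was taken as the measure of yeast growth restored by compound in an NS1-expressing S. cerevisiae strain. Cells had been washed out of glucose medium and diluted 1:100 into galactose -URA medium, pH 6.0.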
# Pf growth 48h: Primary qHTS for delayed death inhibitors of the malarial parasite plastid, 48 hour incubation | P. falciparum luciferase growth in erythrocytes, 48 h | Potency, µM (series often up to 28.7 µM), for inactives: top-dose activity change, negative = inhibition, actives largely listed as inhibitors | 310,000 tested, 5.9% active | AID 504832, 2011; further: potency means the concentration at half of the fitted maximal effect; on the % scale 0 is the no-effect control and ±100 the full control effect
#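 Cell-based growth assay: transgenic P. falciparum expressing firefly luciferase, cultured in red cells within RPMI 1640 containing 0.5% w/v Albumax, 24 mM bicarbonate and gentamycin. A drop in luciferase activity indicates inhibition.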
# Pf growth 96h: Primary qHTS for delayed death inhibitors of the malarial parasite plastid, 96 hour incubation | P. falciparum luciferase reporter growth, 96 h | AID 504834, 2011 | 320,000 tested, 6.9% active | Potency, µM (doses to about 28.7 µM), for inactives: top-dose activity change, negative = inhibition, actives largely listed as inhibitors; further: potency means the concentration at half of the fitted maximal effect; on the % scale 0 is the no-effect control and ±100 the full control effect
#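 Infected RBCs, 2% Hct / 0.05% parasitemia final; luciferase-reporter P. falciparum; cpd 96 h, 37 C, 5% CO2; luciferase detection reagent; luminescence.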
# An asterisk follows results filed as active; i = inactive; u = inconclusive; x = no result given; [ ] = remark or other dose. This is a sample that favours compounds with a hit; in the whole collection about 21% have one here. Unless noted, the call rests on the fitted dose curve; in most records, active means well fitted curve in the direction sought with a large enough effect; inconclusive means small, poorly fitted or top-dose-only effect, or another doubt; inactive means no such curve, though single readings can be large; an effect the other way counts as inactive or inconclusive.
SMILES,FBPA Giardia inh,Shiga inhibitor,CHX counter,NS1 inh,Pf growth 48h,Pf growth 96h
O=C(Nc1ccc2c(c1)OCO2)C1Cc2ccccc2CN1S(=O)(=O)c1cccs1 (configuration not stated),5%,26,18*,-5%,45%,5%
Cc1cc(N/N=C/c2c[nH]c3ccccc23)c2ccccc2n1,-1%,21,11,-10%,33%,28%
Cc1ccc(CN(CC(=O)NC2CCCC2)C(=O)CSc2nnc(COc3ccccc3)o2)cc1,5%,8,-2,12%,-4%,u
COc1ccc(S(=O)(=O)N2CCc3ccccc32)cc1C(=O)Nc1ccc(C(N)=O)cc1,x,x,x,x,u,7.4µM*
COc1ccc(OC)c(CC(=O)NC(c2ccccc2)c2ccccc2)c1,5%,3,0,-1%,u,6.6µM*
CC(C)C(=O)N1CCN(CCN=Cc2c(O)n(C)c(=O)n(C)c2=O)CC1,-1%,43,-4,9%,u,13µM*
CCOc1ccc(S(=O)(=O)N2CCCC(C(=O)NC3CCCC3)C2)cc1 (configuration not stated),0%,-6,-2,3%,12%,-12%
Cn1c(=O)n(C)c2cc(NC(=O)c3cccc([N+](=O)[O-])c3)c(Br)cc21,-2%,8,-1,x,24%[5.75 µM],28%[5.75 µM]
COc1ccc(-n2ncc(Cl)c(Cl)c2=O)cc1,0%,32,1,x,11%,34%
CC[n+]1ccc(C)c2cc(S(=O)C(F)(F)F)ccc21 (configuration not stated),u,-10,-4,1%,3.7µM*,u
COC(=O)c1ccc(NC(=O)CN2CCN(CCO)CC2)cc1,1%,-7,-2,-2%,6%,8%
COc1ccc(C(=O)NN/C(=N/S(=O)(=O)c2ccc(C)cc2)c2ccccc2)cc1,2%,59*,52*,-32%,14%,24%
CCCCCC(=O)NNC(=O)Cc1ccc([N+](=O)[O-])cc1,9%,-1,9,x,25%,5%
COc1cccc(CN2CC(C(=O)NCCCc3ccc(C)cc3)CCC2=O)c1 (configuration not stated),10%,48,19*,-2%,-6%,34%
CCOc1c(C)cnc2c1c(=O)n(Cc1ccccc1F)c(=O)n2C,7%,-4,-2,3%,11%,3%
O=C(Nc1ccc(F)cc1)Nc1sccc1-c1nc2ccccc2s1,-11%,23,9,0%,8.3µM*,u
CC1(C)CC(=O)C=C(/C=C/c2ccccc2)C1,x,x,x,x,u,2.1µM*
O=C1[C@H]2CCC=C[C@H]2[C@H](c2cccc(Br)c2)N1Cc1ccccc1,5%[89.2 µM],i,-2,x,x,x
CC(C)[C@H](NC(=O)c1ccccc1)C(=O)OCC(=O)c1ccc(S(=O)(=O)N2CCCCC2)cc1,x,x,x,x,u,2%
O=C(CC1SC(=O)N(c2ccccc2)C1=O)Nc1cccc2ccccc12 (configuration not stated),-14%,38,21*,18%,0%,20%
Cc1ccc(NC(=O)COC(=O)/C=C/c2cccs2)cc1,1%,-7,-1,8%,17%,10%
COc1ccc(C)cc1NC(=O)n1ncc2c(C)cccc21,5%,-1,6,0%,23%,u
Cc1cc(NCC2CCCCC2)nc2ccccc12,8%,51*,38*,-17%,3.3µM*,u
CN1c2ccccc2-c2nc3ccccc3n2C1c1cccs1 (configuration not stated),-10%,-16,22,-68%,8.3µM*,1.7µM*
CC(Sc1nnnn1C)C(=O)Nc1ccc(N2CCOCC2)cc1 (configuration not stated),-26%,28,7,-4%,-4%,4%
SMILES,FBPA Giardia inh,Shiga inhibitor,CHX counter,NS1 inh,Pf growth 48h,Pf growth 96h
O=C(NCc1ccc(Cl)cc1)C1CCC(=O)N(C2CCCCCC2)C1 (configuration not stated),x,-11,2,-1%,-2%,39%
c1ccc(-c2ccccc2OCCCCN2CCCCC2)cc1,-5%,-7,0,-9%,10µM*,18%
COc1cc(C(=O)N(Cc2ccccc2)c2cccc(C)c2)ccc1OC(F)F,x,-4,7,-34%,u,13µM*
O=C(N/N=C/c1ccncc1)c1cccc(S(=O)(=O)N2CCCC2)c1,x,x,x,x,3%,5%
CCCC(=O)Nc1ccc(C(=O)NN=C(C2CC2)C2CC2)cc1,1%,3,-1,17%,8%,12%
O=C(COC(=O)CNC(=O)c1ccc(Cl)cc1Cl)NCC1CCCO1 (configuration not stated),x,x,x,x,34%,20%
COc1ccccc1CCNS(=O)(=O)c1cc2c3c(c1)CCN3C(=O)CC2,x,x,x,x,u,-14%
COc1ccc(/C=C2\CCc3ccccc3C2=O)cc1CN1CCOCC1,-6%,94*,30*,-2%,-1%,-25%
Fc1ccc(-c2noc(-c3ccc4c(c3)CCO4)n2)cc1,4%,77*,56*,1%,144%,i
Cc1cccc(OCC(=O)NC(C)C(=O)N/N=C/c2c(OCc3ccccc3)ccc3ccccc23)c1 (configuration not stated),-4%,14,6,0%,6.6µM*,x
O=C(COc1ccccc1)Nc1cc(Cl)ccc1Cl,9%,37*,18*,6%,54%,44%
Fc1ccc(Cn2c(SCc3ccc(F)c(C(F)(F)F)c3)nnc2C(F)(F)F)cc1,-3%,12,-1,-15%,u,62%
CCn1cc(CN2CCN(C)C(CCO)C2)c2ccccc21 (configuration not stated),8%,-5,-1,21%,5%,13µM*
FC(F)(F)c1cccc(Cc2noc(CN3CCCC(CN4CCCC4)C3)n2)c1 (configuration not stated),-8%,-4,-5,1%,2.6µM*,9.3µM*
Cn1cncc1C#Cc1ccc2cc(CCO)oc(=O)c2c1,x,x,x,x,-6%,u
O=C1c2ccccc2C(=O)N1Cc1cnc(N2CCN(c3ccccc3)CC2)s1,-2%,-13,1,-2%,-14%,14%
COc1cccc2cc(C(=O)Nc3ccccc3C)/c(=N/O)oc12,-7%,89*,28*,-3%,6%,130%
CC(OC(=O)c1ccc2ncsc2c1)C(=O)NC1CCCCC1C (configuration not stated),x,x,x,x,3%,2%
CCN(CC)S(=O)(=O)c1ccc(NC(=O)c2ccc(NS(C)(=O)=O)cc2)cc1,5%,-6,-2,-7%,-18%,x
CS(=O)(=O)Nc1cccc(C2=NN(C(=O)CCCC(=O)O)C(c3cccs3)C2)c1 (configuration not stated),4%,-6,10,8%,-28%[0.00184 µM],20%
Cc1cccc(N2CCN(S(=O)(=O)c3c(C)[nH]c(C)c3C(=O)N3CCCC3)CC2)c1C,3%,-4,2,-4%,u,-5%
C/C(=N\NC(=O)c1nnn(-c2nonc2N)c1-c1ccc2c(c1)OCO2)c1ccccc1,x,3,1,20%,u,15µM*
Cc1cccc(OCC(=O)Nc2ccccc2C(F)(F)F)c1,-1%,81*,14,1%,41%,31%
Cc1ccc(C(=O)Nc2cccc(C(=O)NCc3ccccc3)c2)o1,-2%,21,-2,-47%,u,x
OCC1(Cc2ccccc2)CCN(C2CCN(c3ccc(F)c(F)c3)CC2)CC1,0%,16,-2,-3%,6%,-28%
CC(C)C[C@H]1CN=C(N(C)C)N1CC1CCCCCC1,x,x,x,x,4.1µM*,u
COc1ccc2oc(=O)c(C(=O)NC(C)c3ccccc3)cc2c1 (configuration not stated),18%,54,18*,3%,u,-7%
